SMILES strings stand for the structures. Several values for one entry are separate records, joined by “and”; a condition that tells them apart may be missing. Identical values can stand only once. Compounds without any hit were thinned out: in the full panel of roughly 83,000, 20% have a hit.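 Single-concentration screen, 48 h exposure, 96-well plates. Endpoint: percent growth. Below 10 = active.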 Activity calls are given as the source filed them.

Among the test systems are HCT-15 colon; HT29 colon; SNB-75 CNS; SNB-19 CNS; U251 CNS; PC-3 prostate; SK-MEL-5 melanoma; UACC-62 melanoma; LOX IMVI melanoma; SK-MEL-28 melanoma; SK-MEL-2 melanoma; SN12C renal; UO-31 renal; TK-10 renal; ACHN renal; CAKI-1 renal; A498 renal; CCRF-CEM leukemia; MOLT-4 leukemia; EKVX NSCLC.
Common to all, as to assay: NCI-60 one-dose screen, 48 h (100 = growth as untreated, 0 = no growth, -100 = all killed)
Holding throughout (conditions): 10 µM unless noted

For `CC1CC(O)CC(C)(C)C1.CC1CC(O)CC(C)(C)C1.CC1CC(O)CC(C)(C)C1.CC1CC(O)CC(C)(C)C1.[Ti]` (configuration not stated), the growth in the assay with HCT-15 colon was 110% (inactive); in the assay on HT29 colon, 97.2% (inactive); with SNB-75 CNS it was 113% (inactive); in the assay on SNB-19 CNS it was 93.4% (inactive); in the assay with U251 CNS, 99.2% (inactive); in the assay on PC-3 prostate it was 90.4% (inactive). Moreover, the growth is 104% (inactive) with SK-MEL-5 melanoma; 76.2% (inactive) in the assay on UACC-62 melanoma; 106% (inactive) in the assay on LOX IMVI melanoma; 118% (inactive) in the assay with SK-MEL-28 melanoma; 93.9% (inactive) with SK-MEL-2 melanoma; 82% (inactive) with SN12C renal. Further, the growth was 79% (inactive) with UO-31 renal; 104% (inactive) in the assay with TK-10 renal; 111% (inactive) in the assay on ACHN renal; 94.9% (inactive) with CAKI-1 renal; 106% (inactive) in the assay with A498 renal; 112% (inactive) in the assay with CCRF-CEM leukemia. In addition, in the assay on MOLT-4 leukemia, the growth is 98.8% (inactive).
Consider `CCc1ccc(OC(=O)CCl)cc1`, for which the growth was 107% (inactive) in the assay on HCT-15 colon; 107% (inactive) with HT29 colon; 89.7% (inactive) in the assay on SNB-75 CNS; 108% (inactive) in the assay on SNB-19 CNS; 97% (inactive) in the assay with U251 CNS; 98.3% (inactive) in the assay with PC-3 prostate. The growth was 105% (inactive) with SK-MEL-5 melanoma; 106% (inactive) in the assay on UACC-62 melanoma; 93.3% (inactive) in the assay on LOX IMVI melanoma; 98.4% (inactive) in the assay on SK-MEL-28 melanoma; 99.9% (inactive) in the assay with SK-MEL-2 melanoma; 98.6% (inactive) in the assay on EKVX NSCLC. Also, the growth with SN12C renal is 106% (inactive); in the assay on UO-31 renal, 88.6% (inactive); with TK-10 renal it was 101% (inactive); in the assay with CAKI-1 renal, 101% (inactive); in the assay on A498 renal, 88.3% (inactive); in the assay on CCRF-CEM leukemia it was 104% (inactive). For the same compound, the growth in the assay on MOLT-4 leukemia is 102% (inactive).
In the case of `COc1ccc2oc3c(ccc[n+]3C)c(=O)c2c1`, the growth is 100% (inactive) with HCT-15 colon; 96.6% (inactive) with HT29 colon; 100% (inactive) with SNB-75 CNS; 97.9% (inactive) in the assay on SNB-19 CNS; 93.6% (inactive) in the assay with U251 CNS; 93.1% (inactive) in the assay with PC-3 prostate. Further, the growth in the assay on SK-MEL-5 melanoma was 99.4% (inactive); in the assay with UACC-62 melanoma, 92.6% (inactive); with LOX IMVI melanoma, 99.9% (inactive); in the assay with SK-MEL-28 melanoma, 103% (inactive); in the assay on SK-MEL-2 melanoma it was 99.6% (inactive); in the assay with EKVX NSCLC it was 93.3% (inactive). Also, the growth was 110% (inactive) in the assay with SN12C renal; 91.9% (inactive) in the assay with UO-31 renal; 97.6% (inactive) with TK-10 renal; 98.2% (inactive) in the assay on CAKI-1 renal; 95.7% (inactive) in the assay with A498 renal; 110% (inactive) in the assay on CCRF-CEM leukemia. The growth with MOLT-4 leukemia was 103% (inactive).
For the compound `COC(=O)CCOc1ccccc1`, the growth was 101% (inactive) in the assay on HCT-15 colon; 97.9% (inactive) in the assay on HT29 colon; 61.1% (inactive) with SNB-75 CNS; 99.5% (inactive) with SNB-19 CNS; 96% (inactive) in the assay on U251 CNS; 85.3% (inactive) with PC-3 prostate. Further, the growth with SK-MEL-5 melanoma was 95.5% (inactive); in the assay on UACC-62 melanoma it was 99% (inactive); in the assay with LOX IMVI melanoma it was 91.3% (inactive); in the assay on SK-MEL-28 melanoma, 123% (inactive); with SK-MEL-2 melanoma, 84% (inactive); in the assay on EKVX NSCLC, 96.6% (inactive). Also, the growth with SN12C renal was 110% (inactive); in the assay with UO-31 renal, 86.8% (inactive); in the assay on TK-10 renal it was 108% (inactive); in the assay with CAKI-1 renal it was 86.3% (inactive); with A498 renal it was 83.9% (inactive); in the assay on CCRF-CEM leukemia it was 95.2% (inactive). Moreover, the growth in the assay on MOLT-4 leukemia was 98.6% (inactive).
Regarding `N#CC1c2ccccc2C=CN1C(=O)c1ccccc1` (configuration not stated), the growth with HCT-15 colon was 111% (inactive) and 104% (inactive); in the assay on HT29 colon, 112% (inactive) and 107% (inactive); in the assay with SNB-75 CNS, 92.1% (inactive) and 98% (inactive); in the assay on SNB-19 CNS, 103% (inactive) and 109% (inactive); in the assay with U251 CNS, 101% (inactive) and 97.5% (inactive); with PC-3 prostate it was 92.4% (inactive) and 146% (inactive). Besides, the growth with SK-MEL-5 melanoma was 97.1% (inactive) and 107% (inactive); with UACC-62 melanoma, 97.4% (inactive) and 83.7% (inactive); in the assay on LOX IMVI melanoma, 102% (inactive) and 94.8% (inactive); in the assay on SK-MEL-2 melanoma it was 109% (inactive); in the assay on EKVX NSCLC it was 106% (inactive) and 92.7% (inactive); in the assay with SN12C renal it was 99.8% (inactive) and 94.3% (inactive). The growth is 78.6% (inactive) and 97.8% (inactive) in the assay on UO-31 renal; 109% (inactive) and 115% (inactive) in the assay with TK-10 renal; 94.6% (inactive) and 90% (inactive) in the assay on ACHN renal; 97.6% (inactive) and -6.46% (active) in the assay on CAKI-1 renal; 98.9% (inactive) and 148% (inactive) in the assay on A498 renal; 88.2% (inactive) and 130% (inactive) in the assay on CCRF-CEM leukemia. In addition, in the assay on MOLT-4 leukemia, the growth is 89.2% (inactive) and 125% (inactive).
`CC(=O)Oc1cc(C(C)C)c(OCCN(C)C)cc1C`: the growth with HCT-15 colon was 105% (inactive) and 104% (inactive); with HT29 colon, 110% (inactive) and 115% (inactive); in the assay on SNB-75 CNS it was 102% (inactive) and 89.9% (inactive); with SNB-19 CNS, 105% (inactive) and 98.2% (inactive); in the assay on PC-3 prostate, 92% (inactive) and 103% (inactive); in the assay with SK-MEL-5 melanoma, 106% (inactive) and 103% (inactive). The growth was 99.7% (inactive) and 94% (inactive) in the assay with UACC-62 melanoma; 94% (inactive) and 102% (inactive) with LOX IMVI melanoma; 119% (inactive) and 88.5% (inactive) in the assay on SK-MEL-28 melanoma; 116% (inactive) and 119% (inactive) in the assay with SK-MEL-2 melanoma; 107% (inactive) with EKVX NSCLC; 96.7% (inactive) and 97.6% (inactive) in the assay on SN12C renal. For the same compound, the growth was 94.2% (inactive) and 97.3% (inactive) in the assay on UO-31 renal; 112% (inactive) and 121% (inactive) in the assay with TK-10 renal; 99.4% (inactive) in the assay with ACHN renal; 91.9% (inactive) and 95.3% (inactive) in the assay with CAKI-1 renal; 98.3% (inactive) and 97.4% (inactive) in the assay with A498 renal; 113% (inactive) and 99.6% (inactive) with CCRF-CEM leukemia. For the same compound, in the assay on MOLT-4 leukemia, the growth was 117% (inactive) and 105% (inactive).
Consider `Cc1cc(=NO)cc(C)n1O`, for which the growth in the assay with HCT-15 colon was 113% (inactive); in the assay with HT29 colon, 114% (inactive); with SNB-75 CNS, 92.6% (inactive); with SNB-19 CNS, 103% (inactive); in the assay with U251 CNS, 113% (inactive); with PC-3 prostate it was 102% (inactive). In addition, the growth in the assay on SK-MEL-5 melanoma is 112% (inactive); with UACC-62 melanoma it was 102% (inactive); with LOX IMVI melanoma, 99.9% (inactive); in the assay with SK-MEL-2 melanoma, 113% (inactive); with EKVX NSCLC, 105% (inactive); in the assay with SN12C renal, 100% (inactive). The growth is 101% (inactive) with UO-31 renal; 84.7% (inactive) in the assay with TK-10 renal; 117% (inactive) in the assay with ACHN renal; 109% (inactive) in the assay with CAKI-1 renal; 93.9% (inactive) with A498 renal; 80.9% (inactive) with CCRF-CEM leukemia. Besides, the growth in the assay with MOLT-4 leukemia is 96.6% (inactive).
As to `CCN(CC)CCNC(=O)c1ccc(NCN2C(=O)NC(c3ccccc3)(c3ccccc3)C2=O)cc1`, the growth in the assay on HCT-15 colon was 113% (inactive) and 105% (inactive); in the assay on HT29 colon, 108% (inactive) and 112% (inactive); in the assay on SNB-75 CNS, 103% (inactive) and 97.1% (inactive); in the assay with SNB-19 CNS it was 109% (inactive) and 105% (inactive); with U251 CNS, 95.2% (inactive) and 102% (inactive); with PC-3 prostate it was 97.6% (inactive) and 93% (inactive). Moreover, the growth is 101% (inactive) and 109% (inactive) in the assay with SK-MEL-5 melanoma; 104% (inactive) and 97% (inactive) in the assay with UACC-62 melanoma; 95.1% (inactive) and 97.6% (inactive) with LOX IMVI melanoma; 106% (inactive) and 112% (inactive) in the assay with SK-MEL-2 melanoma; 90.6% (inactive) and 95.3% (inactive) with EKVX NSCLC; 107% (inactive) and 105% (inactive) in the assay with SN12C renal. The growth in the assay on UO-31 renal was 86.6% (inactive) and 67.1% (inactive); with TK-10 renal it was 115% (inactive) and 114% (inactive); in the assay on ACHN renal, 107% (inactive) and 104% (inactive); with CAKI-1 renal, 90.5% (inactive) and 88.1% (inactive); with A498 renal, 81.1% (inactive) and 205% (inactive); in the assay on CCRF-CEM leukemia it was 101% (inactive). Besides, the growth in the assay on MOLT-4 leukemia was 102% (inactive) and 108% (inactive).

(Values after PubChem BioAssay (NCI).)
